Source: PubChem BioAssay (Center for Chemical Genomics, University of Michigan)
CDC25B CDK2 inh – human CDC25B-CDK2/CyclinA binding inhibition | 0.72% of 94,000 active | z-score (no concentration beside the values) | P30305+P24941 | HTRF CDC25B-CDK2/CyclinA binding, anti-His/anti-Flag; stronger effect = higher value | AID 1259370; in the data active = z-score above about 3.2
HIV TAR-Tat – HIV-1 TAR-Tat binding disruption; z-score (test concentration not listed); AID 1259389; 0.6% of 100,000 active; HIV-1 TAR RNA, Tat peptide displacement FRET; stronger effect = higher value; active = z-score of 3 or more in at least 2 runs
* hit, by the source's call; . = no result given. A selection: hits, their analogues and other compounds. The true share with any hit is near 0.93%.

SMILES	CDC25B CDK2 inh	HIV TAR-Tat
CCc1ccc(C(=O)c2cnc3cc4c(cc3c2N2CCCC2)OCO4)cc1	-0.75	-0.89
CCCSc1nnc(NC(=O)c2sc(C)nc2C)s1	-0.84	1.9
COC(=O)c1ccc2[nH]c3c(c2c1)CCCC3	-3	.
COc1ccc(OC)c2c(C)cc(N3CCN(S(=O)(=O)c4ccc(C)cc4)CC3)nc12	-0.03	7.8*
CN(C)CCCNc1cc(N2CCOCC2)c2noc3c2c1C(=O)c1ccccc1-3	-2.6	12*
Cc1ccc(OCc2cc(=O)n3nc(C)sc3n2)c(C)c1	-1.7	-0.78
COc1cc(OC)c(Nc2ncnc3sc(C(=O)O)c(C)c23)cc1Cl	.	4.2*
COc1ccc(-c2coc3cc(O)ccc3c2=O)c(O)c1O	.	23*
COC(=O)C1C(=O)C2=C(CC1C)NC(C)=C(C(=O)OC1CCCC1)C2c1ccc(F)cc1 (configuration not stated)	0.11	1.1
CN(C)c1ccc(CNC(=O)c2cnc3sc4c(n3c2=O)CCCC4)cc1	.	1.5
O=C(O)CNc1cc(N2CCCC2)c2noc3c2c1C(=O)c1ccccc1-3	5.5*	-5.6
COc1cccc(NS(=O)(=O)c2cc(Br)cnc2N)c1	-2.7	3
CCOc1ccc(S(=O)(=O)Nc2cc3c(c4ccccc24)OC2(C3)N(C)c3ccccc3C2(C)C)cc1 (configuration not stated)	18*	.
Cc1cc(=O)c2c(O)c3c(O)cc(O)c4c5c(O)cc(O)c6c(O)c7c(=O)cc(C)c8c1c2c(c34)c(c65)c78	.	7.8*
O=C(CSc1nc(-c2ccc(Cl)cc2)nc2cc(=O)[nH]n12)Nc1ccccc1	.	17
O=C(O)C1=CC(=C(c2ccc(O)c(C(=O)O)c2)c2ccc(O)c(C(=O)O)c2)C=CC1=O	11*	.
O=C(Nc1ccc2snnc2c1)NC1CCCC1	2	1.5
CCOC(=O)c1cnn(-c2ccccc2)c1NC(=O)CSc1nc2ccccc2s1	19*	.
COC(=O)c1c(N)n(-c2ccc(OC)c(OC)c2)c2nc3ccccc3nc12	10*	1.2
COc1cc(C)c2c(c1C=O)Oc1c(c(C)c(O)c3c1C(O)OC3=O)OC2=O (configuration not stated)	.	0.93
COc1cccc(C(=O)OCc2cc(=O)n3c(-c4ccccc4)csc3n2)c1	.	-1.2
C=CCSc1nnc(NC(=O)c2cc(=O)c3cc(Cl)ccc3o2)s1	0.15	2.2
O=C(c1cccs1)N1CCN(CCN2C(=O)c3cccc4cccc(c34)C2=O)CC1	12*	1.1
O=C(NCCN1CCOCC1)C(=O)NCc1n[nH]c(=O)c2ccccc12	.	1.5
Cc1cc(=O)c2c(O)c(O)ccc2o1	-2.2	.
SMILES	CDC25B CDK2 inh	HIV TAR-Tat
O=C(CSc1ccc([N+](=O)[O-])cc1Cl)NCc1ccccc1	15*	.
COc1ccc(C(=O)Nc2cccc(C(=O)OCC(=O)c3ccc(Br)cc3)c2)cc1OC	-5.8	.
Cc1cc(C)n(CC(C)O)c(=O)c1C#N (configuration not stated)	16*	0.95
Cc1nnc(NC(=O)CSc2nnc(Cn3c(=O)sc4ccccc43)n2C)s1	-0.42	1.2
CC(C)Cn1cc(NC(=O)NC2CCCCC2)c2ccccc2c1=O	.	2.4
O=C(CSc1nnnn1-c1ccccc1)Nc1ncc2c(n1)CC(c1ccco1)CC2=O (configuration not stated)	15*	-4.7
Cc1cc(=O)n2[nH]c(CN(c3ccccc3)S(=O)(=O)c3ccccc3)nc2n1	-0.62	0.83
Nc1ncc(Br)cc1S(=O)(=O)NCc1ccc(F)cc1	-2.1	0.49
COc1cccc(C(=O)OCc2cc(=O)n3nc(C4CCCCC4)sc3n2)c1	.	0.07
CCCN1CCN(c2cc(NCCCC(=O)O)c3c4c(onc24)-c2ccccc2C3=O)CC1	-2	-5.8
O=C(O)CSc1nc2ncccc2n2cccc12	1.6	-0.05
CC(C)CNc1cc(N2CCN(C(=O)c3ccco3)CC2)c2noc3c2c1C(=O)c1ccccc1-3	-2.4	-5.2
COc1ccc(O)c(C2Nc3ccccc3-n3c(-c4ccccc4)c4c(=O)n(C)c(=O)n(C)c4c32)c1 (configuration not stated)	-0.2	1.7
O=C(NCCO)Nc1ccc2snnc2c1	11*	1.8
Cc1cc(C)c(S(=O)(=O)Nc2cc3c(cc2C)n(C)c(=O)n3C)c(C)c1	.	0.42
Clc1ccccc1/C=C/c1nn2c(-c3ccncc3)nnc2s1	-0.92	0.36
N#Cc1c(NC(=O)C2CC(=O)OC23CCCCC3)sc2c1CCCCC2 (configuration not stated)	-0.05	0.83
COc1cccc(NC(=O)Nc2sc3nc4n(c(=O)c3c2C)CCC(C)CC4)c1 (configuration not stated)	-3	0.79
O=C(NCc1ccccn1)c1ccc2c(=O)n3nc(NCc4ccccc4)sc3nc2c1	-0.69	1.1
Cc1cccc(N2C(=O)N(c3ccccc3)C3CS(=O)(=O)CC32)c1C (configuration not stated)	-0.83	-1.2
O=C(c1cc2c(s1)-c1ccsc1CC2)N1CCCC1	.	-0.46
